“And” between values parts separate entries of the source, which are not always exact repeats. Equal values may be shown once. Hit rate of the full screen: of about 5,500 compounds, about 2,000 (36%) were called active. Inconclusive results (about 18%) are left out. Cut-off read from the data, not from the text of the source: active = normalized growth mostly below about 0.91 (no sharp cut-off); inconclusive = no clear call, values can overlap the other calls; inactive = mostly above about 0.92. The list shows a part of the results.
Experiment: chemical genetic growth profiling, strain panel (AID 1159580);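 note: tested at 20 µM; growth read once vehicle control cultures reached saturation at 30 °C; 1 = growth at the plate median or of vehicle wells; lower values mean less growth of the strain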
Settings: S. cerevisiae deletion strains, growth OD

Measured: normalized growth

CCOC(=O)C(Cc1ccc(O)cc1)NC(C)=O (stereo unspecified)
inactive: locus YAL013W, strain DEP1, active compounds read low 0.99 | locus YAL021C, strain ccr4, active compounds read low 1.01 | locus YAL026C, strain drs2, active compounds read low 1.01 | locus YAL030W, strain snc1, active compounds read low 1 | locus YBL061C, strain skt5, active compounds read low 1.02 | locus YBR009C, strain hhf1, active compounds read low 0.974 | locus YBR021W, strain FUR4, active compounds read low 1.01 | locus YBR023C, strain chs3, active compounds read low 1.01 | locus YBR171W, strain sec66, active compounds read low 1.01 | locus YBR229C, strain ROT2, active compounds read low 1.01 | locus YBR231C, strain swc5, active compounds read low 1 | locus YBR279W, strain paf1, active compounds read low 1 | locus YCL011C, strain gbp2, active compounds read low 1 | locus YCL016C, strain dcc1, active compounds read low 1 | locus YCL029C, strain bik1, active compounds read low 0.999 | locus YCL069W, strain vba3, active compounds read low 0.989 | locus YCR088W, strain abp1, active compounds read low 1.01 | locus YDL005C, strain med2, active compounds read low 1.02 | locus YDL035C, strain GPR1, active compounds read low 1.02 | locus YDL040C, strain nat1, active compounds read low 1.01 | locus YDL074C, strain BRE1, active compounds read low 1.02 | locus YDL101C, strain DUN1, active compounds read low 1.02 | locus YDL134C, strain PPH21, active compounds read low 1 | locus YDL185W, strain tfp1, active compounds read low 0.993 | locus YDL192W, strain arf1, active compounds read low 0.996 | locus YDR001C, strain nth1, active compounds read low 1.01 | locus YDR069C, strain doa4, active compounds read low 0.998 | locus YDR101C, strain arx1, active compounds read low 0.996 | locus YDR137W, strain rgp1, active compounds read low 1.02 | locus YDR150W, strain NUM1, active compounds read low 1.01 | locus YDR159W, strain sac3, active compounds read low 0.985 | locus YDR162C, strain NBP2, active compounds read low 1.02 | locus YDR195W, strain ref2 1.01 | locus YDR297W, strain sur2, active compounds read low 1 | locus YDR318W, strain mcm21, active compounds read low 1.01 | locus YDR334W, strain swr1, active compounds read low 0.997 | locus YDR335W, strain msn5, active compounds read low 1.01 | locus YDR388W, active compounds read low 1.01 | locus YDR392W, strain spt3, active compounds read low 1.03 | locus YDR502C, strain sam2, active compounds read low 0.992 | locus YEL003W, strain gim4, active compounds read low 1.01 | locus YEL037C, strain rad23, active compounds read low 1 | locus YEL061C, strain CIN8 (second series), active compounds read low 0.998 | locus YEL061C, strain CIN8, active compounds read low 1.01 | locus YER015W, strain faa2, active compounds read low 1 | locus YER016W, strain bim1, active compounds read low 1.03 | locus YER110C, active compounds read low 1.01 | locus YER111C, strain swi4, active compounds read low 1.02 | locus YER155C, strain BEM2 (second series), active compounds read low 1.04 | locus YER155C, strain BEM2, active compounds read low 1 | locus YER167W, strain BCK2, active compounds read low 1.02 | locus YFR010W, strain ubp6, active compounds read low 0.987 | locus YGL078C, strain dbp3, active compounds read low 0.993 | locus YGL086W, strain mad1, active compounds read low 1 | locus YGL167C, strain pmr1, active compounds read low 1.01 | locus YGL173C, strain kem1, active compounds read low 1.01 | locus YGL227W, strain vid30, active compounds read low 1 | locus YGL240W, strain doc1, active compounds read low 1.03 | locus YGL248W, strain PDE1, active compounds read low 1.01 | locus YGL253W, strain hxk2, active compounds read low 1 | locus YGR078C, strain PAC10, active compounds read low 1.02 | locus YGR135W, strain pre9, active compounds read low 0.989 | locus YGR229C, strain SMI1, active compounds read low 1.03 | locus YGR252W, strain gcn5, active compounds read low 0.961 | locus YHR013C, strain ard1, active compounds read low 1.03 | locus YHR027C, strain rpn1, active compounds read low 1.01 | locus YHR030C, strain SLT2, active compounds read low 1.02 and 0.974 | locus YHR079C, strain IRE1 (second series), active compounds read low 1.01 | locus YHR079C, strain IRE1, active compounds read low 0.984 | locus YHR094C, strain hxt1, active compounds read low 1.01 | locus YHR129C, strain ARP1, active compounds read low 1.01 | locus YHR142W, strain chs7, active compounds read low 1.01 | locus YHR200W, strain rpn10, active compounds read low 1.01 | locus YIL066C, strain RNR3, active compounds read low 1.01 | locus YIL073C, strain SPO22, active compounds read low 1 | locus YIL125W, strain kgd1, active compounds read low 1 | locus YIR030C, strain dcg1, active compounds read low 0.997 | locus YJL092W, strain hpr5, active compounds read low 1 | locus YJL095W, strain BCK1 (second series), active compounds read low 1.03 | locus YJL095W, strain BCK1, active compounds read low 1.04 and 0.965 | locus YJL115W, strain asf1, active compounds read low 0.999 | locus YJL129C, strain trk1, active compounds read low 1.02 | locus YJL134W, strain LCB3, active compounds read low 1.02 | locus YJL154C, strain vps35, active compounds read low 1.01 | locus YJL164C, strain tpk1, active compounds read low 1 | locus YJL166W, strain qcr8, active compounds read low 0.995 | locus YJL168C, strain set2, active compounds read low 1.01 | locus YJL187C, strain SWE1 (second series), active compounds read low 1.02 | locus YJL187C, strain SWE1, active compounds read low 1.01 | locus YJR043C, strain POL32, active compounds read low 1.02 | locus YJR066W, strain TOR1, active compounds read low 0.887

— PubChem BioAssay AID1159580 (chemical genetic matrix, 2015)
